Compounds with a hit are over-represented: about 4.1% of the library has one in this group of screens.
hcDAF12 agonist: H. contortus DAF-12 activation, primary screen; HEK293 hcDAF-12 lit1-tk-luc reporter, luminescence; 0% DMSO, 100% Δ7-dafachronic acid; 370,000 compounds, 1.4% hits; AID 652067; activation, % at 6.8 µM;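 active = activation above the mean of all tested compounds plus 3 SD, cut at about 5.5% in these data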
hgDAF12 agonist: agonists of H. glycines DAF-12 nuclear receptor; AID 687014; 370,000 compounds, 1.8% hits; HEK293 GAL4-hgDAF12 UAS-luciferase reporter, agonist luminescence; normalized to butyrate control; activation, % at 6.8 µM;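 active = activation above a cutoff set at the mean of all screened compounds plus 3 SD, cut at about 10% in these data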
ssDAF-12 act: activators of S. stercoralis DAF-12 nuclear receptor. 370,000 compounds, 1% hits. activation, % at 6.8 µM. HEK293 ssDAF-12/GRIP1 lit1-tk-luc reporter, luminescence; % of 3 µM dafachronic acid response;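 active = activation above the mean over all tested compounds plus 3 SD, cut at about 0.9% in these data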
DAX1 inh-1: blocks DAX1 repression of SF-1 activated StAR promoter | HEK293T StAR-luciferase reporter, SF-1/DAX-1 repression relief | inhibition, % at 6.8 µM | AID 652010 | 370,000 compounds, 1.1% hits;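 active = inhibition above the mean over all tested compounds plus 3 SD, cut at about 3.6% in these data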;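 also: higher inhibition means more luminescence from relief of DAX-1 repression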
DAX1 inh-2: inhibits human nuclear receptor DAX1; P51843; HEK293 Gal4-DAX1 luciferase reporter, luminescence; inhibition, % at 6.75 µM; 340,000 compounds, 0.99% hits; AID 504766;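 active = inhibition above the mean over all tested compounds plus 3 SD, cut at about 4.2% in these data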;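 also: inhibition shows as a rise in luminescence from relieved DAX1 repression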
Target sequence (P51843 207-470 limits assumed): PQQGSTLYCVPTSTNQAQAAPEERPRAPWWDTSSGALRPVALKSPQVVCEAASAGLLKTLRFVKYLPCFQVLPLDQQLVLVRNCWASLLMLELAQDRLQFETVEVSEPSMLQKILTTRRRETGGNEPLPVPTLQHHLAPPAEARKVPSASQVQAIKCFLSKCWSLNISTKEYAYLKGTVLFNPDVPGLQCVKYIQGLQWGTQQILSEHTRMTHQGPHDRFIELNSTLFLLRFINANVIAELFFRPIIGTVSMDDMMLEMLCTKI
Hits are given with their value; 0 = inactive; - = not tested or not shown.

SMILES | hcDAF12 agonist | hgDAF12 agonist | ssDAF-12 act | DAX1 inh-1 | DAX1 inh-2
Cc1nc(C)n(CC(=O)N2CCCC(C(=O)c3cccc4ccccc34)C2)n1 (configuration not stated) | 0 | 11.5 | 0 | 0 | 0
C/C(=N\NC(=O)c1cccc(F)c1)c1cccc(NC(=O)c2ccc(F)cc2)c1 | 0 | 0 | 0 | 0 | 0
Clc1ccc(-c2nc3cc(CN4CCCCC4)ccc3o2)cc1 | 0 | 11 | 0 | 0 | 0
CCOC(=O)[C@]12CCCCC/C=C\1N(Cc1ccc(OC)cc1)C(=O)[C@H]2CC(=O)NCc1cccc(C(F)(F)F)c1 | 0 | 0 | 0 | 0 | -
CSc1nsc(/C=C/Nc2ccc(C)c(C)c2)c1C#N | 0 | 0 | 0 | 0 | 0
COc1ccc(-n2nc(C(=O)NCC(=O)N3CCCC3)c3ccccc3c2=O)cc1 | 0 | 0 | 0 | 0 | 5.2
O=C(COC(=O)C1CCN(S(=O)(=O)c2ccccc2)CC1)NC(=O)c1ccc(OC(F)F)cc1 | 0 | 0 | 0 | 0 | 0
Cc1noc2ncnc(Sc3ccc(Br)cc3)c12 | 0 | 0 | 0 | 0 | 0
O=C1CC(c2ccc3c(c2)OCCO3)Oc2ccc([N+](=O)[O-])cc21 (configuration not stated) | 0 | 0 | 0 | 0 | 4.7
CCCOc1cccc(C(=O)Nc2cccc(NC(=O)c3ccco3)c2)c1 | 0 | 0 | 0 | 0 | 0
COc1ccc(N(C)S(=O)(=O)c2cccc(C(=O)OCC(=O)c3c(N)n(C)c(=O)n(C)c3=O)c2)cc1 | 0 | 0 | 2.5 | 0 | 0
CCCCNC(=O)C[C@H]1C[C@@]2(C(=O)OC)C(=C[C@H](COCc3ccccc3)O[C@@H]2C)N(Cc2cccc3ccccc23)C1=O | 0 | 0 | 0 | 0 | -
COC(=O)c1sc(=S)n(Cc2ccccc2)c1C | 0 | 0 | 0 | 0 | 12
O=C(Nc1ccc(Cl)cc1)Nc1cccc(C(=O)O)c1 | 0 | 12 | 0 | 0 | -
COc1ccc(OCC(=O)NCC(c2cccs2)N2CCOCC2)cc1 (configuration not stated) | 0 | 0 | 0 | 0 | 0
O=C(O)Cc1sc(Nc2ccc(F)cc2)nc1-c1cccs1 | 0 | 15 | 0 | 0 | 0
Cc1ccc(/C=C/C(=O)Nc2ccncc2)o1 | 0 | 0 | 0 | 0 | 0
Fc1cccc(/C=N/Nc2nccnc2Cl)c1 | 0 | 13 | 0 | 0 | 0
CCOc1ccc(-c2nnc(-c3ccco3)o2)cc1OCC | 0 | 0 | 0 | 0 | 7.7
CCOc1ccc(C(CC(=O)O)n2cnnn2)cc1 (configuration not stated) | 0 | 0 | 0 | 0 | 0
CC(C)c1ccc(NC(=O)Nc2nc(CN)cs2)cc1 | 0 | 12 | 0 | 0 | -
Cn1cnnc1SCC(=O)c1c[nH]c2ccccc12 | 0 | 0 | 0 | 0 | 0
CCCC(=O)Nc1nc2ccc(C(=O)OCC)cc2s1 | 0 | 0 | 0 | 0 | 0
CCC1=Nc2cc(C(=O)NCCN3CCOCC3)ccc2Sc2ccc(Br)cc21 | 0 | 0 | 0 | 0 | 0
O=C(Cc1ccc2c(c1)CCCC2)Nc1ccc2ccccc2c1 | 5.7 | 0 | 0 | 0 | 0
SMILES | hcDAF12 agonist | hgDAF12 agonist | ssDAF-12 act | DAX1 inh-1 | DAX1 inh-2
O=C(CN1C(=O)C2(OCCCO2)c2ccccc21)NCc1ccccc1Cl | 0 | 0 | 0 | 0 | -
Cc1cccc(NC(=O)CCc2c(C)nn(-c3ccc(N4CCOCC4)nn3)c2C)c1 | 0 | 0 | 0 | 0 | 0
O=C(c1ccco1)N1CCN(C(=O)c2ccco2)CC1 | 0 | 0 | 0 | 0 | -
COc1ccc(OCC2CCNCC2)cc1 | 0 | 0 | 0 | 0 | 4.5
Cc1ccc2nc(NC(=O)c3ccccn3)sc2c1 | 0 | 0 | 0 | 0 | 0
C=CCN(CC#CC(=C)C)Cc1ccc(OC)cc1OC | 0 | 0 | 0 | 0 | -
C#CCn1c2ccccc2c(=O)n1C(C)C | 0 | 0 | 0 | 0 | -
COc1ccc(OCC(C)CN2CCC(C(O)(c3ccccc3)c3ccccc3)CC2)cc1 (configuration not stated) | 0 | 0 | 0 | 0 | -
CC(C)Nc1nc(-c2ccccn2)nc(-c2ccccc2)c1C#N | 0 | 0 | 0 | 0 | 4.8
COc1ccccc1N(C)S(=O)(=O)c1ccc(C(=O)NCc2ccccc2CN2CCCC2)cc1 | 0 | 0 | 0 | 4.2 | 0
CCC1=[N+](CC(=O)c2ccc(C)cc2)CCn2cccc21 | 0 | 0 | 0 | 0 | 0
CCCCCN1CCCCC(NC(=O)c2ccc3ccccc3c2)C1=O (configuration not stated) | 0 | 0 | 0 | 0 | -
COc1cccc(/C(O)=C2/C(=O)C(=O)N(CCN(C)C)C2c2ccccn2)c1 (configuration not stated) | 0 | 0 | 0 | 0 | 0
O=C(Nc1ccc(Cl)cc1)c1ccc2sc([C@@H]3O[C@H](CO)[C@@H](O)[C@H]3O)nc2c1 | 0 | 11.1 | 0 | 0 | -
C=CCN1[C@@H](Cc2ccccc2)COc2cc(F)ccc2S1(=O)=O | 0 | 0 | 0 | 0 | -
CCC[C@H]1CN(c2ccccc2)C(=O)[C@@H]1CC(=O)Nc1ccc(Br)cc1 | 0 | 0 | 0 | 0 | 7.8
C=CC[C@@]1(c2ccccc2)Oc2ccccc2-c2nc3ccccc3nc21 | 0 | 0 | 0 | 0 | -
CCOC(=O)C1=NOC(C(C)=O)(C(=O)NC2CCCC2)C1 (configuration not stated) | 0 | 0 | 0 | 0 | -
Cc1oc2c(C)c3oc(=O)c(CCC(=O)NCCCN4CCCC4=O)c(C)c3cc2c1C | 0 | 0 | 0 | 0 | 4.3
COC(=O)c1cccc(Cn2ccc3ccc(-c4ccc5ccn(C(=O)c6cccc(OC)c6)c5c4)cc32)c1 | 0 | 0 | 0 | 0 | -
O=C(Nc1ccc(-c2cn3ccccc3n2)cc1)c1cccs1 | 0 | 12.4 | 0 | 0 | 0
Cc1ccc(-c2cc3nc(-c4ccccc4)cc(N)n3n2)cc1 | 0 | 0 | 0 | 0 | 0
COC(=O)c1cccc(NC(=O)CSc2nnc(COc3ccc(C#N)cc3)n2-c2ccccc2)c1 | 0 | 0 | 0 | 0 | 5.1
COc1ccc2c3n([n+]([O-])c2c1)CCN=C3c1ccc(C)cc1 | 5.6 | 0 | 1.1 | 0 | 0
CCC(C(=O)NC(C)(C)C)N(C(=O)Cn1nnc(-c2ccccc2F)n1)c1cccc2c1CCCC2 (configuration not stated) | 0 | 0 | 0 | 0 | 4.3
CC1CC(C)CN(CCCNS(=O)(=O)c2cc3c(cc2Br)CCN3C(=O)C2CC2)C1 (configuration not stated) | 0 | 0 | 0 | 0 | -
COC(=O)C(Cc1ccc(O)cc1)NC(=O)C(CC(=O)OC(C)(C)C)NC(=O)OC(C)(C)C (configuration not stated) | 0 | 0 | 0 | 0 | 0
Cc1ccc(C(=O)n2ccc3ccc(-c4ccc5ccn(Cc6ccccc6)c5c4)cc32)cc1 | 6.2 | 0 | 0 | 0 | -

High-throughput results (PubChem)
